The supplement of paper PMC11732987, “Enantioselective OTUD7B fragment discovery through chemoproteomics screening and high-throughput optimisation” (Communications Chemistry, 2025)

Tests used:
Experiment in all cases: log2 ratio of Biotin-Ahx-Ub-VS probe labelling (fragment/DMSO); higher = less target engagement (more negative = stronger competition), active = hit call of the paper (q ≤ 0.05, log2 ratio ≤ -1)
Details in all cases: compound concentration: 200 uM; treatment time: 3 h
[1] = target: T1, ALG13 (UniProt Q9NP73)
T1 sequence (whole entry): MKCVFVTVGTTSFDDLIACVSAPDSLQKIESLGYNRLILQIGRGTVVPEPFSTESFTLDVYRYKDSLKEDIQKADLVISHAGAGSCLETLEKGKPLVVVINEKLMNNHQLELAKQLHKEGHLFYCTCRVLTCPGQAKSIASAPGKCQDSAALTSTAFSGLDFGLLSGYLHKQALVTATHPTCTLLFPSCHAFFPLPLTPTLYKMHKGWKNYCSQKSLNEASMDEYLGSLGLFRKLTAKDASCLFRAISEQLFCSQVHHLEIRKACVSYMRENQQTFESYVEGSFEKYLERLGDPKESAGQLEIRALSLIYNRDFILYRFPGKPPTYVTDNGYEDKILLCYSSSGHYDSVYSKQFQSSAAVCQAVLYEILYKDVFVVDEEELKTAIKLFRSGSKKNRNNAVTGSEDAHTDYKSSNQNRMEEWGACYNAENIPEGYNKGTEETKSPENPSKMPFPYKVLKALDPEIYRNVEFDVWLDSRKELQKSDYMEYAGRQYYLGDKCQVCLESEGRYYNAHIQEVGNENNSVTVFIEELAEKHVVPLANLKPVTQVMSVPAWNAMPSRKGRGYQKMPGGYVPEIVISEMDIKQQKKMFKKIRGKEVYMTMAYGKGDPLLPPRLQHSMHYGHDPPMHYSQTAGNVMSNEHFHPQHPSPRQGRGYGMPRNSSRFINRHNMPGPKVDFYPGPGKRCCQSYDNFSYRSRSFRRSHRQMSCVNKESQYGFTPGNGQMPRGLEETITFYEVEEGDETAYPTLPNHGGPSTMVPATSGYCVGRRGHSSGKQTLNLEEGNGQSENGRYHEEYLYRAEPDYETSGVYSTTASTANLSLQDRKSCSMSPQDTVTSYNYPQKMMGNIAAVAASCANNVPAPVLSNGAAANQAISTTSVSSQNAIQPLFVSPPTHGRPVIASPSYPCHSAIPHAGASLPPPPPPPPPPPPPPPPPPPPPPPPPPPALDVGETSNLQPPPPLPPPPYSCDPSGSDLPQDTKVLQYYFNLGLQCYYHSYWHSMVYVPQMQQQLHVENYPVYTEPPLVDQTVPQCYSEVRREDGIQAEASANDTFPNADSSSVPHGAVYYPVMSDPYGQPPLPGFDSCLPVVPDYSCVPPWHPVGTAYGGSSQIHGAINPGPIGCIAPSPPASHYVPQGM
How it was run: (§1)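 Using Biotin-Ahx-Ub-VS at 0.5 µM final for 1 h, DUBs were labelled in HEK293T lysate (495 µg per sample) that had first been treated in triplicate with fragment at 200 µM or vehicle for 3 h. NeutrAvidin enrichment, LysC and trypsin digestion and diaPASEF LC-MS/MS followed. Spectronaut label-free quantities were global-median-normalised. Values are average log2 fragment/vehicle ratios by unpaired t-test, using proteins with ≥2 unique peptides.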

[2] = target: ATXN3 (UniProt P54252)
ATXN3, sequence (P54252 whole entry): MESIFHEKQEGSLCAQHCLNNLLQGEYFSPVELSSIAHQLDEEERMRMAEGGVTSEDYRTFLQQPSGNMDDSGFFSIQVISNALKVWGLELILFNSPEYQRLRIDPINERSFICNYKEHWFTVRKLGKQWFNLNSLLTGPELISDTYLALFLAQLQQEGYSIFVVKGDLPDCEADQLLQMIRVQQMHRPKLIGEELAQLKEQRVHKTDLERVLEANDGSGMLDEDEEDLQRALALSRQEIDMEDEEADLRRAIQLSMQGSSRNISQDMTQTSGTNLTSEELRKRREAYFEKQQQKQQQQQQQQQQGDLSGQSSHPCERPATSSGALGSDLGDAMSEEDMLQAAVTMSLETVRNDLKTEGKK
How it was run: as §1

[3] = target: T2, BAP1 (UniProt Q92560)
T2 sequence (whole entry): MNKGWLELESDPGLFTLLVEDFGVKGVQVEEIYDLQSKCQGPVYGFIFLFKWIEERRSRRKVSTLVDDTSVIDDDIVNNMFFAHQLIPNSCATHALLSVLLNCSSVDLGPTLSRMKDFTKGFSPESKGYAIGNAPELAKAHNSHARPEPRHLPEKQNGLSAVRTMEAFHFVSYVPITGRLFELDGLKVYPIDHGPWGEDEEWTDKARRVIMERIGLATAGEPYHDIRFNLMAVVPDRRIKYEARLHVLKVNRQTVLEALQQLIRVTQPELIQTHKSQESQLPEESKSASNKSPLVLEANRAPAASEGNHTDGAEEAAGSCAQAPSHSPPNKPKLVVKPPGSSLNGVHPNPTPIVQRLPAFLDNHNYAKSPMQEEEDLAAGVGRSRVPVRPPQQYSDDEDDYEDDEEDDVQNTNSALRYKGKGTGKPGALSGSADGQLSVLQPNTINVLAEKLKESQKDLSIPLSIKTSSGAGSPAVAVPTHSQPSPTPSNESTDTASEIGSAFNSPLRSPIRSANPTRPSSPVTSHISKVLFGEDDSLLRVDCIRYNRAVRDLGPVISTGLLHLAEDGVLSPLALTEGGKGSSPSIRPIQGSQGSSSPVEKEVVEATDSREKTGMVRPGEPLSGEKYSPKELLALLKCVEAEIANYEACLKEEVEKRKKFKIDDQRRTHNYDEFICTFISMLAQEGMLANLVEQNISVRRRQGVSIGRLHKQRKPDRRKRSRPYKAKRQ
How it was run: as §1

[4] = target: EIF3F (UniProt O00303)
EIF3F, sequence (O00303 whole entry): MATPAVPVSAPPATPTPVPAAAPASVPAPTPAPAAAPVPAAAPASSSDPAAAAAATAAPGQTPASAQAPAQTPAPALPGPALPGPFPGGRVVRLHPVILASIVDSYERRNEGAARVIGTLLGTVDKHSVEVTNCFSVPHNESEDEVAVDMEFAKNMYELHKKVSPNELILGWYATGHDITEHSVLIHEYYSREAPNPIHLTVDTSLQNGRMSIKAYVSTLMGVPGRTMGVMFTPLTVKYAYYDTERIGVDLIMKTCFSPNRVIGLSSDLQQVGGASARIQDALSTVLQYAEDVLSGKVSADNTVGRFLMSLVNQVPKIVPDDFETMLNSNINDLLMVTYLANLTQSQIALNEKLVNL
How it was run: as §1

[5] = target: EIF3H (UniProt O15372)
EIF3H, sequence (O15372 whole entry): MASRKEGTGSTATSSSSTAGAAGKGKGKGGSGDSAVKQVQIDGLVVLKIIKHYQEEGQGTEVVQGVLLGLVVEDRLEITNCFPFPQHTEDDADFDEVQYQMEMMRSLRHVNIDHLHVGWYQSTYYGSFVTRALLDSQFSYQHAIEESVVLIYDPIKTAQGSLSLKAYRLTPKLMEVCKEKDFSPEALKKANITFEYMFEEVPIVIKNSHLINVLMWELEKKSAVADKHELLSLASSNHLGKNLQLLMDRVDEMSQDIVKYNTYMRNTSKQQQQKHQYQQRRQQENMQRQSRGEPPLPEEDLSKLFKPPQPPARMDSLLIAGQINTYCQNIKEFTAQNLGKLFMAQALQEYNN
How it was run: as §1

[6] = target: T3, FAM105A (UniProt Q9NUU6)
T3 sequence (whole entry): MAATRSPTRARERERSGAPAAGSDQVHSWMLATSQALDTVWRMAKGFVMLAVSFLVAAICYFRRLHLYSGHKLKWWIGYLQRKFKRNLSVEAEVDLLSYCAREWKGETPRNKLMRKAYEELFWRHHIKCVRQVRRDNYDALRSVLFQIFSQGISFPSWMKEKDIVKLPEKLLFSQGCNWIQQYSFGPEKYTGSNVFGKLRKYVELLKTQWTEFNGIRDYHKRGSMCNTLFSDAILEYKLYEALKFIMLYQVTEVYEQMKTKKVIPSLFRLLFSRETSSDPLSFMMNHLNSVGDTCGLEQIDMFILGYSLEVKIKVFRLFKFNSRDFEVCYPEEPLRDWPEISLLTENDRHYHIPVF
How it was run: as §1

[7] = target: OTUB1 (UniProt Q96FW1)
OTUB1, sequence (Q96FW1 whole entry): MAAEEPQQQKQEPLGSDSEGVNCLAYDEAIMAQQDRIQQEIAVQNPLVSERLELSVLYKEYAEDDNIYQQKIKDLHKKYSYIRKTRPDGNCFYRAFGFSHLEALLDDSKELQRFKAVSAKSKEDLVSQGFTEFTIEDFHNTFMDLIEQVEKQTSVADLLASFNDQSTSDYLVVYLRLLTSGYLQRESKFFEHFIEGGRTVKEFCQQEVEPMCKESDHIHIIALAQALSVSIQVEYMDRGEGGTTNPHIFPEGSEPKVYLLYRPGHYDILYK
How it was run: as §1

[8] = target: T4, OTUD4 (UniProt Q01804)
T4 sequence (whole entry): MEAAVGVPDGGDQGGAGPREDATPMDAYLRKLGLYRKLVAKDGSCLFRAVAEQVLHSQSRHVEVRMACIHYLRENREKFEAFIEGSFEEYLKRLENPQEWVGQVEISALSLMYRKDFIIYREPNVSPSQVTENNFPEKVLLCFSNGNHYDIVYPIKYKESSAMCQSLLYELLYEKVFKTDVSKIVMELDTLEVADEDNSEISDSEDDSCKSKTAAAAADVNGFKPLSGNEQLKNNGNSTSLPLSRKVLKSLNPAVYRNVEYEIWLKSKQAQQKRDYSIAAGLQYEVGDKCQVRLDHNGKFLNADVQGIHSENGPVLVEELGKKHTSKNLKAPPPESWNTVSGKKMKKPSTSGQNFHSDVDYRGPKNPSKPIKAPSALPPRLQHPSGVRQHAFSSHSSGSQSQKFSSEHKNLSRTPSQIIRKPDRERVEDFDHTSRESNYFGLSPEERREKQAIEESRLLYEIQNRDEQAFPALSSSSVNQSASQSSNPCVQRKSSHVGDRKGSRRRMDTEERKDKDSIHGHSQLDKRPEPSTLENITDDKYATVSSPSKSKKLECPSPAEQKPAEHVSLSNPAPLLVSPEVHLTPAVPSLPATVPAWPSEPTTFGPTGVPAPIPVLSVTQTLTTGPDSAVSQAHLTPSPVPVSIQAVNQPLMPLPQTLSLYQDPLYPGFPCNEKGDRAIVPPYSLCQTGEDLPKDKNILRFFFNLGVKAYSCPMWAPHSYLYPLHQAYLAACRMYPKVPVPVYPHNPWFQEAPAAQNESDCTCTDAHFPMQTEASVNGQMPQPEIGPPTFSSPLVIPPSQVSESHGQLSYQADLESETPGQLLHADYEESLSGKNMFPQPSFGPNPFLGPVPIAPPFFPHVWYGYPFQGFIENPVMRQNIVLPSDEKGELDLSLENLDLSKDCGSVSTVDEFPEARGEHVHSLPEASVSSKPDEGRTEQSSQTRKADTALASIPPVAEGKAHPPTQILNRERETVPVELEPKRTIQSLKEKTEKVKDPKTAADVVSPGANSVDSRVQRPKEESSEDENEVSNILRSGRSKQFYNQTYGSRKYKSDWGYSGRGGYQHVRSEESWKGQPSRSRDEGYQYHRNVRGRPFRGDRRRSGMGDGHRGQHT
How it was run: as §1

[9] = target: T5, OTUD5 (UniProt Q96G74)
T5 sequence (whole entry): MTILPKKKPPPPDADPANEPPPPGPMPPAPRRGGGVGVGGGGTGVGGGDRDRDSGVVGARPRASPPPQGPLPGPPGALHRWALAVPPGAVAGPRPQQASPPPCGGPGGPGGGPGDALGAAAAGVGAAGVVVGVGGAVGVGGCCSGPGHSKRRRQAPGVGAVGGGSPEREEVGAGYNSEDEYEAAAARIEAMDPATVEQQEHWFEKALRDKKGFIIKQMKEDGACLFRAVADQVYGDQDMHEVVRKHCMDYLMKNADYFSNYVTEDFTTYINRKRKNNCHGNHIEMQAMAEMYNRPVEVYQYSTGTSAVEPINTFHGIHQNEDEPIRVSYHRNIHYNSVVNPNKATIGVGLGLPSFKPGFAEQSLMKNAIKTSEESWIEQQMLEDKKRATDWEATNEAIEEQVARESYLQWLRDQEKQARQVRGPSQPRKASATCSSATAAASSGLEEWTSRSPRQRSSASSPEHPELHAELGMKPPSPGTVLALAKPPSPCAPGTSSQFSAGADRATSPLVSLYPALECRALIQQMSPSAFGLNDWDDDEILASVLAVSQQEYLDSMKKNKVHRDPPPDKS
How it was run: as §1

Measured: log2 ratio of Biotin-Ahx-Ub-VS probe labelling

O=C(CCl)N1CCCN(C(=O)c2ccc(Cl)cc2)CC1
inactive: [1] -0.303 | [2] -0.712 | [3] -0.719 | [4] -0.31 | [5] 0.393 | [6] 0.113 | [7] -0.428 | [8] -0.424 | [9] -0.688
